Experimental data from the supplement of paper PMC9694430.

Test system: LOC_OS03G04050-cb001
Test: thermal shift delta Tm vs DMSO control; higher = stronger stabilization (binding)
Settings: 12.5 µM; protein concentration 2 µM
In short: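 The melting temperature shift given here is a triplicate mean, measured against protein that received only DMSO. Melting temperatures came from Boltzmann fits of differential scanning fluorimetry data on E. coli-expressed, purified rice kinase domain constructs. Each 19.5 μl well contained 2 μM kinase, 100 mM potassium phosphate pH 7.5, 150 mM NaCl, 10% glycerol, 5 × SYPRO Orange and compound in DMSO. Plates were scanned from 25°C to 95°C at 0.05°C/s.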

SMILES	thermal shift delta Tm [°C]
COc1cc(OC)cc(-c2cc3cnc(N)nc3nc2NC(=O)NC(C)(C)C)c1	0.34
COc1cc2nccc(Oc3ccc(NC(=O)C4(C(=O)Nc5ccc(F)cc5)CC4)cc3)c2cc1OC [Cabozantinib malate (XL184)]	0.7
COc1ncc(-c2ccc3nccc(-c4ccnnc4)c3c2)cc1NS(=O)(=O)c1ccc(F)cc1F	0.9
Cc1cc(C(C)Nc2ccccc2)c2nc(N3CCOCC3)cc(=O)n2c1 (stereo not drawn)	0.44
FC(F)(F)c1ccc(CNc2ccc(Cc3c[nH]c4ncc(Cl)cc34)cn2)cn1 [Pexidartinib (PLX3397)]	0.27
NC(=O)c1ccc(N(C(N)=O)c2c(F)cccc2F)nc1-c1ccc(F)cc1F	0.39
NCC(=O)Nc1ccc(-n2nc(C(F)(F)F)cc2-c2ccc3c(ccc4ccccc43)c2)cc1	0.64
CCn1c(-c2nonc2N)nc2c(C#CC(C)(C)O)ncc(OC[C@H]3CCCNC3)c21	0.51
Nc1cccc(S(=O)(=O)N2CCCN(S(=O)(=O)c3ccc4c(c3)OCCO4)CC2)c1	0.38
C[C@@H]1COC(Nc2ccc3ncnc(Nc4ccc(OCc5nccs5)c(Cl)c4)c3c2)=N1 [Varlitinib]	0.48
Cc1cc2c(F)c(Oc3ncnn4cc(OC[C@@H](C)OC(=O)[C@H](C)N)c(C)c34)ccc2[nH]1	0.25
CNC(=O)c1ccc(-c2cnc3ncc(Cc4ccc5ncccc5c4)n3n2)cc1F	0.48
CN(C)C/C=C/C(=O)Nc1cc2c(Nc3ccc(F)c(Cl)c3)ncnc2cc1O[C@H]1CCOC1 [Afatinib (BIBW2992)]	0.26
O=c1cc(N2CCOCC2)oc2c(-c3ccc4c(c3)OCCO4)csc12	0.24
C=CC(=O)Nc1cc(Nc2nccc(-c3c[nH]c4ccccc34)n2)c(OC)cc1N(C)CCN(C)C	0.7
Nc1nccc(Oc2ccc3c(C(=O)Nc4cccc(C(F)(F)F)c4)cccc3c2)n1	0.37
CC(C)(C)c1nc(-c2ccc(NC(=O)Nc3cccc(C(F)(F)F)c3)c3ccccc23)c2c(N)nccn12 [kira6]	0.01
COc1ccc(-c2cc3c(C)nc(N)nc3n([C@H]3CC[C@H](OCCO)CC3)c2=O)cn1	0.5
O=C(O)c1cc(O)c2c(c1)[C@@H]([C@H]1c3cc(C(=O)O)cc(O)c3C(=O)c3c(O[C@@H]4O[C@H](CO)[C@@H](O)[C@H](O)[C@H]4O)cccc31)c1cccc(O[C@@H]3O[C@H](CO)[C@@H](O)[C@H](O)[C@H]3O)c1C2=O [Sennoside B]	1.23

SMILES	thermal shift delta Tm [°C]
NC(=O)c1cnc2[nH]ccc2c1N[C@@H]1[C@@H]2CC3C[C@H]1C[C@@](O)(C3)C2	-0.03
C=CC(=O)Nc1cccc(Nc2nc(Nc3ccc(OCCOC)cc3)ncc2F)c1	1.14
CCS(=O)(=O)Nc1ccc2c(c1)/C(=C(/Nc1ccc(CN3CCCCC3)cc1)c1ccccc1)C(=O)N2 [Hesperadin]	0.02
COc1cc2c(cc1OC)[C@@H]1C(=O)c3ccc4c(c3O[C@@H]1CO2)C=CC(C)(C)O4 [Deguelin]	0.25
Cc1cc(Nc2cc(N3CCN(C)CC3)nc(/C=C/c3ccccc3)n2)n[nH]1 [ENMD-2076 L-(+)-Tartaric acid]	0.44
Cc1ccc(NC(=O)c2ccc(CN3CCN(C)CC3)cc2)cc1Nc1nc(-c2cccnc2)cs1 [Masitinib (AB1010)]	0.47
C=CC(=O)N1CC[C@@H](Oc2nc(Nc3ccc(N4CCC(N5CCN(C)CC5)CC4)cc3)c(C(N)=O)nc2CC)C1 [Naquotinib(ASP8273)]	0.21
N#CC(=C(/N)Sc1ccccc1N)/C(C#N)=C(\N)Sc1ccccc1N	0.78
COc1cc2/c(=N/c3ccc(Br)cc3F)nc[nH]c2cc1OCC1CCN(C)CC1 [Vandetanib (ZD6474)]	0.67
O=C(Nc1cccc(C(F)(F)F)c1)c1cccc2cc(Oc3cc(CO)ncn3)ccc12	0.59
CS(=O)(=O)CCNCc1ccc(-c2ccc3ncnc(Nc4ccc(OCc5cccc(F)c5)c(Cl)c4)c3c2)o1 [Lapatinib]	0.53
c1cn2cc(-c3ccc4cn[nH]c4c3)nc(Nc3ccc(N4CCOCC4)cc3)c2n1 [Entospletinib (GS-9973)]	0.92
CS(=O)(=O)c1cccc(CNc2nc(Nc3ccc4c(c3)CCC(=O)N4)ncc2C(F)(F)F)c1	0.17
CN1CCN(Cc2ccc(NC(=O)Nc3ccc(Oc4ccnc(N)n4)cc3)cc2C(F)(F)F)CC1	0.12
OCCn1cc(-c2cnc3nnn(Cc4ccc5ncccc5c4)c3n2)cn1	0.84
O=C1NC(=O)C(c2cnc3ccccn23)=C1c1cn2c3c(cc(F)cc13)CN(C(=O)N1CCCCC1)CC2	0.57
C=CC(=O)N1CCC[C@@H](n2nc(-c3ccc(Oc4ccccc4)cc3)c3c(N)ncnc32)C1	0.88
CC(C)(O)CNc1ncc(-c2ccnc(Nc3ccnc(Cl)c3)n2)c(CC2CC2)n1	0.19
COc1ccc(S(=O)(=O)N(C(C)=O)c2ccccc2/C=C/c2cc[n+]([O-])cc2)cc1	0.19
